Measurements reported in PubChem BioAssay (EPA / NIEHS).
Inconclusive results are not listed. The source made the active and inactive calls. How the source made its calls, unless noted: active means hit-call score of the fitted dose curve at least 0.9, where 1 is the maximum; inconclusive means response in the unintended direction; inactive means score below 0.9.

Assays:
[1] = molecular target: human Peroxisome Proliferator-activated Receptor alpha (PPARa), PPARA (gene 5465) (UniProt Q07869); assay: ATG_PPARa_TRANS: Attagene TRANS-FACTORIAL HepG2 Assay for human Peroxisome Proliferator-activated Receptor alpha (PPARa) (AID 2283001);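 on AC50: potency for gain of reporter signal over DMSO so agonist or activator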
Outline: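 Cells (HepG2) are transfected with multiple reporter transcription units, exposed to chemical for 24 h, then total RNA is reverse-transcribed and amplified. Labelled products are quantified by capillary electrophoresis; induction is referenced to DMSO.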

[2] = molecular target: human Peroxisome Proliferator-activated Receptor delta (PPARd), PPARD (gene 5467) (UniProt Q03181); assay: ATG_PPARd_TRANS: Attagene TRANS-FACTORIAL HepG2 Assay for human Peroxisome Proliferator-activated Receptor delta (PPARd) (AID 2283002)
Outline: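 HepG2 cells transiently transfected with multiplexed GAL4-UAS reporter units and exogenous chimeric NR-Gal4 proteins; 24 h compound exposure. Reporter mRNA measured by RT-PCR, 6-FAM labelling, HpaI digestion and capillary electrophoresis; gain of signal versus DMSO.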

[3] = molecular target: Retinoic acid receptor alpha (Homo sapiens) (UniProt P10276); assay: ATG_RARa_TRANS: Attagene TRANS-FACTORIAL HepG2 Assay for human Retinoic Acid Receptor alpha (RARa) (AID 2283005);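 on AC50: potency for increased reporter signal meaning RARa activation over DMSO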
Outline: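 HepG2 cells transiently transfected with multiple reporter units expressing chimeric RARα-GAL4 fusion, with GAL4-UAS-driven reporters. After 24 h compound exposure, reporter mRNA induction quantified by RT-PCR and capillary electrophoresis with fluorescent labeling; gain-of-signal fitted relative to DMSO control.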

[4] = molecular target: human RAR-related Orphan Receptor beta (RORb), RORB (gene 6096) (UniProt Q92753); assay: ATG_RORb_TRANS: Attagene TRANS-FACTORIAL HepG2 Assay for human RAR-related Orphan Receptor beta (RORb) (AID 2283010)
Outline: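 Transfect HepG2 with multiple GAL4-UAS reporter transcription units; dose chemicals for 24 h; isolate RNA, reverse-transcribe and PCR-amplify reporter sequences; label, digest and resolve fragments by capillary electrophoresis; fit increases relative to DMSO.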

[5] = molecular target: Retinoic acid receptor RXR-alpha (Homo sapiens) (UniProt P19793); assay: ATG_RXRa_TRANS: Attagene TRANS-FACTORIAL HepG2 Assay for human Retinoid X Receptor alpha (RXRa) (AID 2283012)
Outline: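 Measures exogenous chimeric NR-GAL4 activity in transfected HepG2 liver cells after 24 h of dosing. Induced reporter mRNA was detected by RT-PCR with capillary electrophoresis, and gain of signal was analysed against DMSO.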

[6] = molecular target: human Retinoid X Receptor beta (RXRb), RXRB (gene 6257) (UniProt P28702); assay: ATG_RXRb_TRANS: Attagene TRANS-FACTORIAL HepG2 Assay for human Retinoid X Receptor beta (RXRb) (AID 2283013)
Outline: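 Chimeric receptor-Gal4 activity was assessed in transiently transfected human HepG2 cells after 24 h exposure. Transcripts from GAL4-UAS reporters were quantified by fluorescent RT-PCR and capillary electrophoresis, with DMSO as negative control and baseline.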

[7] = molecular target: Nuclear receptor subfamily 1 group I member 2 (Homo sapiens) (UniProt O75469); assay: ATG_PXR_TRANS: Attagene TRANS-FACTORIAL HepG2 Assay for human Pregnane X Receptor (PXR) (AID 2283008)
Outline: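 Transient HepG2 transfectants carrying multiplexed reporter transcription units; PXR activity read through a Gal4 chimera. 24 h exposure. RT-PCR/CE fluorescence; upward curve fit referenced to DMSO.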

[8] = molecular target: human Retinoic Acid Receptor gamma (RARg), RARG (gene 5916) (UniProt P13631); assay: ATG_RARg_TRANS: Attagene TRANS-FACTORIAL HepG2 Assay for human Retinoic Acid Receptor gamma (RARg) (AID 2283009);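 on AC50: AC50 is for reporter induction above DMSO meaning RARg activation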
Outline: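 TRANS format measured activity of exogenous NR-GAL4 fusion (RARg) in transfected HepG2 liver cells after 24 h dosing. Induced reporter RNA was detected by RT-PCR/capillary electrophoresis fluorescence, analysed in the positive direction against DMSO.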

[9] = molecular target: human Thyroid Receptor alpha (THRa1), THRA (gene 7067) (UniProt P10827); assay: ATG_THRa1_TRANS: Attagene TRANS-FACTORIAL HepG2 Assay for human Thyroid Receptor alpha (THRa1) (AID 2283014)
Outline: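 First, HepG2 cells receive multiple GAL4-UAS reporter units and the chimeric receptor. They are then dosed for 24 h, after which RNA is reverse-transcribed, amplified, labelled, HpaI-cut and sized by capillary electrophoresis; gain relative to DMSO is scored.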

[10] = molecular target: human Vitamin D Receptor (VDR), VDR (gene 7421) (UniProt P11473); assay: ATG_VDR_TRANS: Attagene TRANS-FACTORIAL HepG2 Assay for human Vitamin D Receptor (VDR) (AID 2283022)
Outline: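 Fluorescence of labelled reporter cDNA fragments, resolved by capillary electrophoresis, gives mRNA induction after 24 h treatment of HepG2 cells carrying transfected Gal4-fusion reporter units. Activity is fitted in the positive direction with DMSO as baseline.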

[11] = molecular target: Peroxisome proliferator-activated receptor gamma (Homo sapiens) (UniProt P37231); assay: ATG_PPARg_TRANS: Attagene TRANS-FACTORIAL HepG2 Assay for human Peroxisome Proliferator-activated Receptor-gamma (PPARg) (AID 2283007)
Outline: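 Transient transfection of HepG2 with GAL4-UAS-driven reporter units; chemical dosing 24 h; total RNA → oligo(dT) RT → PCR with reporter primers → 6-FAM primer extension → HpaI digest 2 h 37 C → capillary electrophoresis. Positive direction vs DMSO.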

[12] = molecular target: human RAR-related Orphan Receptor gamma (RORg), RORC (gene 6097) (UniProt P51449); assay: ATG_RORg_TRANS: Attagene TRANS-FACTORIAL HepG2 Assay for human RAR-related Orphan Receptor gamma (RORg) (AID 2283011)
Outline: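 Activity is scored as increase in GAL4-UAS reporter mRNA over DMSO, detected by fluorescent RT-PCR and capillary electrophoresis in HepG2 cells transiently expressing a RORg-Gal4 chimera, 24 h after dosing.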

[13] = molecular target: human Retinoic Acid Receptor beta (RARb), RARB (gene 5915) (UniProt P10826); assay: ATG_RARb_TRANS: Attagene TRANS-FACTORIAL HepG2 Assay for human Retinoic Acid Receptor beta (AID 2283004)
Outline: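 HepG2, transient MRTU transfection, NR–Gal4 chimera, 24 h treatment; RT-PCR plus CE fluorescence detection of reporter mRNA; gain of signal vs DMSO.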

[14] = read-out: Intercellular Adhesion Molecule 1 (ICAM1), ICAM1 (gene 3383); assay: BSK_3C_ICAM1: BioMAP Diversity Plus: 3C Assay for Intercellular Adhesion Molecule 1 (ICAM1) Biomarker Activity (AID 2283003; active means hit-call score of the fitted dose curve at least 0.9, where 1 is the maximum; inactive means score below 0.9); conditions: primary human endothelial cells (HUVEC); actives raise or lower the signal
Outline: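 Chemicals are dosed onto primary human umbilical vein endothelium (3C system). After 24 h, ICAM-1 is measured by ELISA, and responses are fitted bidirectionally relative to DMSO.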

[15] = BSK_3C_Proliferation: Cell Proliferation Assessment in the BioMAP Diversity Plus: 3C Assay (AID 2283006; active means hit-call score of the fitted dose curve at least 0.9, where 1 is the maximum; inactive means score below 0.9;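 further: potency may reflect either rise or fall in cell number versus DMSO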); conditions: primary human endothelial cells (HUVEC)
Outline: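 Cells (human umbilical vein endothelial, sub-confluent) receive test chemical; after 48 h they are fixed in 10% trichloroacetic acid, stained with 0.1% SRB and read at 560 nm. Activity is referenced to DMSO, fitting increases and decreases.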

[16] = read-out: E-selectin (Homo sapiens) (UniProt P16581); assay: BSK_3C_Eselectin: BioMAP Diversity Plus: 3C Assay for Eselectin Biomarker Activity (AID 2283015; active means hit-call score of the fitted dose curve at least 0.9, where 1 is the maximum; inactive means score below 0.9); conditions: primary human endothelial cells (HUVEC); actives raise or lower the signal
Outline: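 Human vascular endothelium from umbilical vein is exposed to test chemicals for 24 h. E-selectin levels are read by ELISA and compared with DMSO controls.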

[17] = read-out: Interleukin-1 alpha (IL1a), IL1A (gene 3552); assay: BSK_BE3C_IL1a: BioMAP Diversity Plus: BE3C Assay for Interleukin-1 alpha (IL1a) Biomarker Activity (AID 2283016; active means hit-call score of the fitted dose curve at least 0.9, where 1 is the maximum; inactive means score below 0.9); conditions: primary human bronchial epithelial cells; actives raise or lower the signal
Outline: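 Signal from IL-1a ELISA, taken 24 h after chemical dosing of human bronchial epithelial cells, is compared with DMSO as baseline using bidirectional curve fitting.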

[18] = read-out: Monocyte Chemoattractant Protein-1 (MCP1), CCL2 (gene 6347); assay: BSK_4H_MCP1: BioMAP Diversity Plus: 4H Assay for Monocyte Chemoattractant Protein-1 (MCP1) Biomarker Activity (AID 2283018; active means hit-call score of the fitted dose curve at least 0.9, where 1 is the maximum; inactive means score below 0.9); conditions: primary human endothelial cells (HUVEC); actives raise or lower the signal
Outline: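 Endothelial cells from umbilical vein were treated with test chemical, then after 24 h MCP-1 levels were quantified by ELISA; endpoint values came from bidirectional fitting with DMSO as baseline of activity.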

[19] = read-out: Human Leukocyte Antigen - DR isotype (HLADR), HLA-DRA (gene 3122); assay: BSK_3C_HLADR: BioMAP Diversity Plus: 3C Assay for Human Leukocyte Antigen - DR isotype (HLADR) Biomarker Activity (AID 2283019; active means hit-call score of the fitted dose curve at least 0.9, where 1 is the maximum; inactive means score below 0.9); conditions: primary human endothelial cells (HUVEC); actives raise or lower the signal
Outline: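 Endothelial cells from human umbilical vein are treated with test chemical; after 24 h, HLA-DR levels are measured by ELISA. Data are fitted in both directions using DMSO as the baseline.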

[20] = read-out: Interleukin-8 (IL8), CXCL8 (gene 3576); assay: BSK_3C_IL8: BioMAP Diversity Plus: 3C Assay for Interleukin-8 (IL8) Biomarker Activity (AID 2283020; active means hit-call score of the fitted dose curve at least 0.9, where 1 is the maximum; inactive means score below 0.9); conditions: primary human endothelial cells (HUVEC); actives raise or lower the signal
Outline: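 Endothelial primary cells of human umbilical vein origin are dosed with chemical; after 24 h the IL-8 biomarker is measured by ELISA, and concentration–response is fitted in both directions versus DMSO.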

Measured: AC50

Nuclear receptor subfamily 1 group I member 2 (Homo sapiens), sequence (O75469 whole entry, looked up, the tested form may be a part): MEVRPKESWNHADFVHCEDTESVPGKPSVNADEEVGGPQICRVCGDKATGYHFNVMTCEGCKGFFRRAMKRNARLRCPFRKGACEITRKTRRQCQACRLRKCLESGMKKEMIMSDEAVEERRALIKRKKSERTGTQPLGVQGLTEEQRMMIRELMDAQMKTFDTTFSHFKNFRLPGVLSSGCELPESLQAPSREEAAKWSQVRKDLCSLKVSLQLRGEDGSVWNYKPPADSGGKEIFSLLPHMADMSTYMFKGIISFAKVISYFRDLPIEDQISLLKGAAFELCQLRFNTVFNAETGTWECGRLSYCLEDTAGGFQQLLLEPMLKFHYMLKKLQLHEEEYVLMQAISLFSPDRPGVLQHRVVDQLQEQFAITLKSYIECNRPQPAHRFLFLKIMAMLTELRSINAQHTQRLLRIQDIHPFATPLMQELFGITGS
human Peroxisome Proliferator-activated Receptor delta (PPARd), PPARD (gene 5467), sequence (Q03181 whole entry, looked up, the tested form may be a part): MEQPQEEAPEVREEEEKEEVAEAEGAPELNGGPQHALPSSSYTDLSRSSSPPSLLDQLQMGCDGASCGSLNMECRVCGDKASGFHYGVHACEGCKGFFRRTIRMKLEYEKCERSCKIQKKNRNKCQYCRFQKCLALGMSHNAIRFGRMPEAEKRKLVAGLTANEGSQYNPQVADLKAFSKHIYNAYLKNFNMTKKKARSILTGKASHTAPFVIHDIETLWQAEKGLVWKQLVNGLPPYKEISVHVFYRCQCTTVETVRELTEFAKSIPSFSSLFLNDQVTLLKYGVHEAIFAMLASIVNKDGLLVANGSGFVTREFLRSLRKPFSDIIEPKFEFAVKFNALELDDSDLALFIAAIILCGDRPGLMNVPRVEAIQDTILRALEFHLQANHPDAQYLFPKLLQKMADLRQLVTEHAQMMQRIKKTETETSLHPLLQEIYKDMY
human Retinoic Acid Receptor beta (RARb), RARB (gene 5915), sequence (P10826 whole entry, looked up, the tested form may be a part): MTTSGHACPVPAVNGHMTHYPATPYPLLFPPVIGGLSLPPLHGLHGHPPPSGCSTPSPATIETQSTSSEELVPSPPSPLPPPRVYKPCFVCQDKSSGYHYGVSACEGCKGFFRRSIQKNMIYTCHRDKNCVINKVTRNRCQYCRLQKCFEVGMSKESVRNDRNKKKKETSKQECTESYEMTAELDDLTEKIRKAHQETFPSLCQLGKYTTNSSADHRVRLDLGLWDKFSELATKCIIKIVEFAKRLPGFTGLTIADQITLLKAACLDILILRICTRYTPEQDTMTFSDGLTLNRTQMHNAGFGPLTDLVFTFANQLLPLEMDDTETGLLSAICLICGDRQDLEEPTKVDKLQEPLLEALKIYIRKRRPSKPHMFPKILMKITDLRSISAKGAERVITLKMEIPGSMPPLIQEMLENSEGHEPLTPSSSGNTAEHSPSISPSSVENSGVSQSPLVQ
Peroxisome proliferator-activated receptor gamma (Homo sapiens), sequence (P37231 whole entry, looked up, the tested form may be a part): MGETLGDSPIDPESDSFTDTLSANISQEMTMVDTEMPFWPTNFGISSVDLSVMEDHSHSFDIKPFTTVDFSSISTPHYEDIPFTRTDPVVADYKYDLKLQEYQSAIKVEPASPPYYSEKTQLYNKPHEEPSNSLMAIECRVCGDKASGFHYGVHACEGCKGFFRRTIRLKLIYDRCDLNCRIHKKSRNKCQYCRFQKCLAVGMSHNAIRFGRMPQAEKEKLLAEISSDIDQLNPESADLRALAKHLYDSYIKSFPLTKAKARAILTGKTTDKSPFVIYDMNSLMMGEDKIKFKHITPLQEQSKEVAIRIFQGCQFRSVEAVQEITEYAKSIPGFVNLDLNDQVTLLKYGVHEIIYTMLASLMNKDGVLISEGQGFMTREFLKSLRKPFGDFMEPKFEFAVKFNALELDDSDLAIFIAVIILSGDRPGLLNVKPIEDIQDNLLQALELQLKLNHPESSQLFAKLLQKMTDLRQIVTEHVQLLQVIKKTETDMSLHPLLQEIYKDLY
Retinoic acid receptor alpha (Homo sapiens), sequence (P10276 whole entry, looked up, the tested form may be a part): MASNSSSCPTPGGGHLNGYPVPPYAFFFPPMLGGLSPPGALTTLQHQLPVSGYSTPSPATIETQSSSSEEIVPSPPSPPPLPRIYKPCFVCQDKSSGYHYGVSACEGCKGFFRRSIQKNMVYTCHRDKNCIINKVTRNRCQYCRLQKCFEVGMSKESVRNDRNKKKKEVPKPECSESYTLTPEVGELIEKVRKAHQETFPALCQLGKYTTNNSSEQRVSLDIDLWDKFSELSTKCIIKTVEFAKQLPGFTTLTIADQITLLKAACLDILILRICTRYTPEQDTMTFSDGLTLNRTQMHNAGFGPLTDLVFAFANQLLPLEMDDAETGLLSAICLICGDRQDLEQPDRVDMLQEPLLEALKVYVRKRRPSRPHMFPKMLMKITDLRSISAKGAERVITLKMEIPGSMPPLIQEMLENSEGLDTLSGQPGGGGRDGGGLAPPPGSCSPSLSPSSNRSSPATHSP
human Thyroid Receptor alpha (THRa1), THRA (gene 7067), sequence (P10827 whole entry, looked up, the tested form may be a part): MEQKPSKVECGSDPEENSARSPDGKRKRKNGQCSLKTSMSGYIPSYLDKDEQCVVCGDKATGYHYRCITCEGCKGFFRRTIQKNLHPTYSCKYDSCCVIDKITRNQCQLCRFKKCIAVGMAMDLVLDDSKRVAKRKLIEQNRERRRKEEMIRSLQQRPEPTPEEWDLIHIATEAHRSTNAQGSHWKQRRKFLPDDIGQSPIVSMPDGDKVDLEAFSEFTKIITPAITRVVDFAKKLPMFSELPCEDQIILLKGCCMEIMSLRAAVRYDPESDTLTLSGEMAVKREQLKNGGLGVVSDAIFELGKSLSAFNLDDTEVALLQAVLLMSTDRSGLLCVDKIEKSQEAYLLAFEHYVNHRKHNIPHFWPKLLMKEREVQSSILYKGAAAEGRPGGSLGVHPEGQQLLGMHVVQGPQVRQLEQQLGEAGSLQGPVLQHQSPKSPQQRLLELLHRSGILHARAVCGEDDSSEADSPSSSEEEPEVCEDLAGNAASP
human Retinoic Acid Receptor gamma (RARg), RARG (gene 5916), sequence (P13631 whole entry, looked up, the tested form may be a part): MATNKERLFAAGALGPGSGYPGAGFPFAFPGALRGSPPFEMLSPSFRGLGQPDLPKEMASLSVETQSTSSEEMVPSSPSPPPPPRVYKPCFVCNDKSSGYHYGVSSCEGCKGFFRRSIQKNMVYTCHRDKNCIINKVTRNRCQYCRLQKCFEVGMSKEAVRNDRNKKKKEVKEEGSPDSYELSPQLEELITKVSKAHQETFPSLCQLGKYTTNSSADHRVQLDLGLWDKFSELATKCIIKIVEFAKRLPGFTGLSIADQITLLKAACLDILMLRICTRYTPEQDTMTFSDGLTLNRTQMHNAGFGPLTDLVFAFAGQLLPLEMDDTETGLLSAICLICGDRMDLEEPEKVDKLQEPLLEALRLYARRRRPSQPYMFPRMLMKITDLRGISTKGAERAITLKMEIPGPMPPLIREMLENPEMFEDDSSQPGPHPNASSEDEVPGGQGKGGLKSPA
Retinoic acid receptor RXR-alpha (Homo sapiens), sequence (P19793 whole entry, looked up, the tested form may be a part): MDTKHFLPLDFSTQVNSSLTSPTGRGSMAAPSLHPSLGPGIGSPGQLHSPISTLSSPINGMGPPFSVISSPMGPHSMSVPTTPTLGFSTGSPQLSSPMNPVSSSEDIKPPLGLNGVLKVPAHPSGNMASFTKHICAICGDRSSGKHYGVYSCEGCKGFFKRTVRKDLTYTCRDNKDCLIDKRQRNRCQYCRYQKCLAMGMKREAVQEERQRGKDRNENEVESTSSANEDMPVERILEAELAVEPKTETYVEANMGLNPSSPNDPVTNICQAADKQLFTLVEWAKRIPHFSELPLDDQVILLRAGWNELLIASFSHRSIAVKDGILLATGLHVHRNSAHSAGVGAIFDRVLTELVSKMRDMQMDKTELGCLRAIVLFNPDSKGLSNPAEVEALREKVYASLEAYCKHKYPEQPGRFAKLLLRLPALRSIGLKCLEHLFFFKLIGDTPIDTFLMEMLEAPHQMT
human RAR-related Orphan Receptor beta (RORb), RORB (gene 6096), sequence (Q92753 whole entry, looked up, the tested form may be a part): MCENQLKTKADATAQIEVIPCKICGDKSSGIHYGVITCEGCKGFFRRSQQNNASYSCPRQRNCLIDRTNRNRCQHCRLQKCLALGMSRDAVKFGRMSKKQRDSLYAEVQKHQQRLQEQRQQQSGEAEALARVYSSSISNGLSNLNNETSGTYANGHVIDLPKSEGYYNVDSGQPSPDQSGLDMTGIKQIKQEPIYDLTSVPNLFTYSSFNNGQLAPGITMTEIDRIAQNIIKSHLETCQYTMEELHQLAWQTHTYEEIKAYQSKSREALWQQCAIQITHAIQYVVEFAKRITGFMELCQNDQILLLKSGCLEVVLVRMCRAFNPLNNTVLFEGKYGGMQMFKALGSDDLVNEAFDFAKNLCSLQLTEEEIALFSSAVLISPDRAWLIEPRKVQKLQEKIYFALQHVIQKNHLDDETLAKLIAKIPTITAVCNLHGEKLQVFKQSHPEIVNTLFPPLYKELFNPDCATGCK
human RAR-related Orphan Receptor gamma (RORg), RORC (gene 6097), sequence (P51449 whole entry, looked up, the tested form may be a part): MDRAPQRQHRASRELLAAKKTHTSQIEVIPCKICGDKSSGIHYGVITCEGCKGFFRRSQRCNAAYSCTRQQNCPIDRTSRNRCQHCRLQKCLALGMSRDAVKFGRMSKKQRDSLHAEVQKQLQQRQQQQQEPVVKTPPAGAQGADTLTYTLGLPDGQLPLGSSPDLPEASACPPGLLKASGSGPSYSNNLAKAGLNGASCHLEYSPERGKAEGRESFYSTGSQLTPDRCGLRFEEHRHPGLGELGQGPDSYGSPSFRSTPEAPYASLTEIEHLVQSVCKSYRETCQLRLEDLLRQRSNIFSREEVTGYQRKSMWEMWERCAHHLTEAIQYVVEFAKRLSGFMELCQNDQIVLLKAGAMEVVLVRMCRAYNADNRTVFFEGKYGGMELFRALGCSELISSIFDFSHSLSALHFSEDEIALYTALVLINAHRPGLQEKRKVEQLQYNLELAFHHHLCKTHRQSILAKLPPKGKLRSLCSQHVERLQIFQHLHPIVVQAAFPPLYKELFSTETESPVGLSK

CCCCCC/C=C\CCCCCCCC(=O)O
inactive: [1] | [2] | [3] | [4] | [5]
active: [6] 77 µM

C=C(C)C(=O)OCC(C)C
inactive: [1]

Nc1ncn([C@@H]2O[C@H](CO)[C@@H](O)[C@H]2O)c(=O)n1
inactive: [1] | [2] | [3] | [7] | [8] | [5] | [9] | [10]

C=CC(C)(C)C
inactive: [1] | [2] | [11] | [7] | [12] | [5] | [10]

O=C(c1ccccc1)c1ccc(O)c(O)c1O
inactive: [1] | [2] | [3] | [4] | [5] | [9] | [10]
active: [11] 47 µM | [7] 24 µM

CCCCCC/C=C/C=O
inactive: [2] | [7] | [4] | [6]
active: [1] 66.3 µM | [11] 20.8 µM

C[Si](C)(C)O[Si](O)(O)O
inactive: [1] | [2] | [13] | [7] | [8] | [12] | [5] | [6]

CC(C)CCCC(C)CC=O (stereo unspecified)
active: [1] 45.8 µM
inactive: [2] | [11] | [7] | [4] | [12] | [6] | [9]

CC(C)c1ccc2c(C(C)C)cc(C(C)C)c(S(=O)(=O)O)c2c1
active: [11] 25.1 µM | [7] 1.23 µM | [6] 18.2 µM
inactive: [1] | [2] | [13] | [4] | [5]

CCOC(=O)CC(C(C)=O)C(C)=O
inactive: [1] | [2] | [3] | [7] | [4] | [5]

C1=Cc2ccccc2C1
active: [11] 67.4 µM | [7] 6.06 µM
inactive: [1] | [2] | [8] | [4] | [12] | [6] | [9] | [10]

CCCCCCCCCCCCCCCC[N+](C)(C)CC
inactive: [2] | [13] | [7] | [5] | [10]
active: [1] 13.3 µM | [14] 3.44 µM | [3] 17.8 µM | [15] 0.636 µM | [11] 15.6 µM | [8] 19.6 µM | [6] 13 µM | [9] 12.1 µM | [16] 3.48 µM | [17] 7.31 µM | [18] 0.845 µM | [19] 0.932 µM | [20] 3.73 µM

COC(=O)c1sccc1S(N)(=O)=O
inactive: [1] | [2] | [3] | [11] | [7] | [8] | [4] | [12] | [9] | [10]

c1ccc(CNCc2ccccc2)cc1
inactive: [1] | [2] | [11] | [7] | [12] | [10]
